# PubChem BioAssay AID1974 (The Scripps Research Institute Molecular Screening Center, 2009)
# In all, about 300,000 compounds went through this assay and about 3,200 (1.1%) were called active.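 Rule for the calls: active = inhibition above the campaign mean inhibition plus 3 SD (cut at about 35% in these data); inactive = the rest.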 This excerpt belongs to a sample that is enriched for actives.
# Molecular target: Glutathione S-transferase omega-1 (Homo sapiens) (UniProt P78417)
# Assay: inhibitors of recombinant GSTO1, primary screen, counter-screen for RBBP9 inhibitor project, biochemical, fluorescence polarization (AID 1974);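 note: 0% = GSTO1-1 with DMSO and 100% = wells lacking GSTO1-1 enzyme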
# Conditions: recombinant GSTO1, activity-based probe fluorescence polarization; at 5.96 µM; stronger effect = higher value
# Sequence of Glutathione S-transferase omega-1 (Homo sapiens) (P78417 whole entry, looked up): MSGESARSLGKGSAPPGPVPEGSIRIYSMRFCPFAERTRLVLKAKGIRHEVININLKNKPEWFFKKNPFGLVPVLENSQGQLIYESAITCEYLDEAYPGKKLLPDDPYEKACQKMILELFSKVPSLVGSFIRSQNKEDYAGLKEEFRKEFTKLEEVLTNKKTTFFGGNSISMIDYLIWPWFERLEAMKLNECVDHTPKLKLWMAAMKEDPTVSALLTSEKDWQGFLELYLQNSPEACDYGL
row,SMILES,inhibition
1,CCC(c1nnc(SCC(=O)NNC(=O)c2ccccc2)n1Cc1ccccc1)N(C)C (stereo not given),1.64% (inactive)
2,COc1ccc2c(c1)SC(C)CC2=O (stereo not given),-1.85% (inactive)
3,C#CCOCCOCCOCCNc1nc(N2CCN(C(=O)CCCCCCCCCCNC(=O)[C@H]([C@@H](C)CC)n3cc(CCCCN=C(N)N)nn3)CC2)nc(N2CCN(C(=O)CCCCCCCCCCNC(=O)[C@H](CO)n3cc(CCCSC)nn3)CC2)n1,0.8% (inactive)
4,COc1ccc(Cc2nnc(SCC(=O)N(c3ccccc3)C(C)C)n(N)c2=O)cc1,-0.68% (inactive)
5,N#CC1(NC(=O)COC(=O)CSc2ccc(F)cc2)CCCCC1,6.75% (inactive)
6,C#CCOCCOCCOCCNc1nc(N2CCN(C(=O)CCCCCCCCCCNC(=O)[C@H](CCCCN)n3cc(C)nn3)CC2)nc(N2CCN(C(=O)CCCCCCCCCCNC(=O)[C@H](CO)n3cc(CCCSC)nn3)CC2)n1,4.17% (inactive)
7,CSc1nc2ccccc2c(=O)n1Cc1ccc(F)cc1,-7.17% (inactive)
8,CCOC(=O)N1CCC(c2cc(=O)n(-c3ccccc3)[nH]2)CC1,37.3% (active)
9,O=C(NCc1ccccc1Cl)C(=O)NCC1CCCN1S(=O)(=O)c1cccs1 (stereo not given),4.65% (inactive)
10,Cc1ccc2nc(NC(=O)CSc3nc(=O)n(CCCN(C)C)c4c3CCC4)sc2c1,-12.3% (inactive)
11,COc1ccc(CNC(=O)CNC(=O)c2sc3ccccc3c2Cl)cc1OC,-3.56% (inactive)
12,CCC(C)NC(=O)C1c2ccccc2Oc2ccccc21 (stereo not given),2.29% (inactive)
13,O=S(=O)(ON(c1ccccc1)S(=O)(=O)c1ccccc1)c1ccccc1,-0.47% (inactive)
14,Cc1csc(NC(=O)CSc2nc(=O)n(CCCN(C)C)c3c2CCC3)n1,10.8% (inactive)
15,O=c1c2ccccc2ncn1/N=C/c1ccccc1,-0.07% (inactive)
16,O=C(NCc1ccccn1)c1ccc2nc(-c3ccco3)c(-c3ccco3)nc2c1,82.7% (active)
17,CCn1c(SCC(=O)N/N=C/c2ccncc2)nc2ccccc21,-0.27% (inactive)
18,Oc1cc2c(cc1O)CN(C(=S)NCCc1ccc(Cl)cc1)CCC2,-0.15% (inactive)
19,O=C(O)c1cccc(NC(=S)N/N=C/c2c[nH]c3ccccc23)c1,48.7% (active)
20,CS(=O)(=O)c1ccc(C(=O)OCC(=O)NNC(=O)COc2ccc(Cl)cc2)cc1,1.2% (inactive)
21,O=C(CCCn1c(SCC(=O)c2ccccc2)nc2ccccc2c1=O)NCC1CCCO1 (stereo not given),-0.93% (inactive)
22,Fc1cccc(Cl)c1CSc1ccc(-c2ccco2)nn1,3.45% (inactive)
23,CCOC(=O)N1CCN(C(=O)COc2ccc3oc4c(c3c2)CCCC4)CC1,-0.52% (inactive)
24,Oc1ccc(CNc2ccccc2O)cc1,41.7% (active)

row,SMILES,inhibition
1,Cc1c(C)c2ccc(OCC(=O)N3CCC(C(=O)O)CC3)c(C)c2oc1=O,-1.66% (inactive)
2,CN(C(=O)COC(=O)c1nc(Cl)ccc1Cl)C1CCS(=O)(=O)C1 (stereo not given),3.97% (inactive)
3,COc1cc(CC(=O)N/N=C/c2ccccc2)c([N+](=O)[O-])cc1OC,-0.51% (inactive)
4,COc1ccc(NC(=O)CSc2ncnc3[nH]ncc23)cc1,36.4% (active)
5,O=C(CNC(=O)C1COc2ccccc2O1)N/N=C/c1cc(Br)c(O)c(Br)c1 (stereo not given),-6.29% (inactive)
6,CC(OC(=O)CCCOc1ccccc1)C(=O)Nc1ccc(Cl)cn1 (stereo not given),-0.72% (inactive)
7,CCOc1cc(/C=N/NC(=O)c2cccc(S(=O)(=O)N3CCOCC3)c2)ccc1OCC(=O)N(C)C,5.36% (inactive)
8,Cc1ccc(C(=O)N/N=C/c2cccc3ccccc23)cn1,0.98% (inactive)
9,CCC1(CC)Cc2ccccc2-c2nc(CCl)[nH]c(=O)c21,84.7% (active)
10,C=CCOc1c(Br)cc(/C=N\n2nnnc2N)cc1OC,0.64% (inactive)
11,Cc1oc2c(c1C(=O)N1CCOCC1)C(=O)c1ccccc1C2=O,49% (active)
12,O=c1c(/C=N/O)coc2ccc(Cl)cc12,38.5% (active)
13,COc1ccc(-c2csc(Nc3ccc(O)cc3)n2)cc1,44.8% (active)
14,CNC(C)C#Cc1ccc2sc3cc(OC)c(OC)cc3c(=O)c2c1 (stereo not given),0.59% (inactive)
15,CCOc1ccc(NC(=O)CCC(=O)N/N=C/c2ccc([N+](=O)[O-])s2)cc1,5.9% (inactive)
16,NC(=O)C1=C[C@@H](c2ccc3c(c2)OCO3)C[C@@H](OCCCCO)O1,14.6% (inactive)
17,CN1CCN(/N=C/c2ccc(-c3ccc([N+](=O)[O-])cc3)o2)CC1,3.62% (inactive)
18,CCCC(=O)N1c2ccccc2NC2=C(C(=O)CCC2)C1c1ccc(F)cc1 (stereo not given),-0.62% (inactive)
19,COc1cc(NC(=O)CSC(=S)N2CCCC2)c(OC)cc1Cl,1.86% (inactive)
20,COc1ccc(Cl)cc1NC(=O)CN1CCN(C(=O)N2CCOCC2)CC1,1.76% (inactive)
21,Cc1ccc(C)c(OCC(=O)N2CCN(C(=O)c3ccco3)CC2)c1,-2.08% (inactive)
22,CN(C)[C@@H]1C(=O)C(C(N)=O)=C(O)[C@@]2(O)C(=O)C3=C(O)c4c(O)ccc(Cl)c4[C@@H](O)[C@H]3C[C@@H]12,69.1% (active)
23,COC(=O)CCCC1=CC2=CC(=O)C(C)(OC(=O)c3cccs3)C(=O)C2=CN1CC1CC1 (stereo not given),43.3% (active)
24,COc1ccc(NC(=O)CSc2nc(C)cs2)cc1,4.13% (inactive)

row,SMILES,inhibition
1,COc1cc(/C=C2/C(=O)NN(c3cccc(Cl)c3)C2=O)cc(Br)c1O,-21.9% (inactive)
2,COc1ccc(OC)c(Nc2nc(-c3ccc(O)c(O)c3)cs2)c1,57.3% (active)
3,Cc1cc(N2CCN(S(=O)(=O)c3ccc(C)c(C)c3)CC2)c2ccccc2n1,-2.63% (inactive)
4,OCC[C@H]1C[C@H](O)[C@@H](O)[C@]2(CCc3ccccc3O2)O1,3.69% (inactive)
5,Cc1cccc(C)c1NC(=O)CNC(=O)c1c(C)nn(-c2ccccc2)c1C,-1.44% (inactive)
6,CN(CC(=O)NNC(=O)CNC(=O)c1ccccc1Cl)S(=O)(=O)c1ccc(Cl)cc1,5.54% (inactive)
7,Cc1ccc2occ(/C=N/NC(=O)c3ccccc3C)c(=O)c2c1,23.9% (inactive)
8,COc1ccc(C=Nc2cccc3ncccc23)cc1,6.91% (inactive)
9,CCCCN(C1CCS(=O)(=O)C1)S(=O)(=O)c1ccc(C(C)C)cc1 (stereo not given),-0.04% (inactive)
10,CNC(=S)NNC(=O)c1oc2nc(-c3ccccc3)cc(-c3ccco3)c2c1N,3.57% (inactive)
11,Cc1ccc(NC(=O)C(C)OC(=O)Cc2c[nH]c3ccccc23)cc1S(=O)(=O)N1CCOCC1 (stereo not given),11.7% (inactive)
12,CC(Sc1nn(-c2ccc(Cl)cc2)c(=S)s1)C(=O)NCC1CCCO1 (stereo not given),-4.24% (inactive)
13,O=C(Nc1ccc(S(=O)(=O)N2CCCCC2)cc1)C1CCN(C(=O)c2ccc(F)cc2)CC1,-4.69% (inactive)
14,COC(=O)c1ccc(CSc2nncn2C)cc1,-6.04% (inactive)
15,COc1ccc(N2CCN(C(C)=C3C(=O)c4ccccc4C3=O)CC2)cc1,2.82% (inactive)
16,C#CCOCCOCCOCCNc1nc(N2CCN(C(=O)[C@H](CCCCN)n3cc(CCC(=O)O)nn3)CC2)nc(N2CCN(C(=O)[C@H](CCCCN)n3cc(CC(C)O)nn3)CC2)n1 (stereo not given in full),5.45% (inactive)
17,Oc1ccc(N=Nc2nccs2)c(O)c1,36.6% (active)
18,COc1ccc(NC(=O)CN(C)C(=O)c2cc(-c3ccc(C)o3)nc3ccccc23)cc1,5.17% (inactive)
19,O=C(c1[nH]ncc1-c1ccc(Cl)cc1)C1CO1 (stereo not given),69.7% (active)
20,Cc1nc2ccccc2c(=O)n1-c1ccc(NS(=O)(=O)c2ccc(F)cc2F)cc1,-1.88% (inactive)
21,COc1cc(CC(=O)Nc2nc(-c3ccc(F)c(F)c3)cs2)cc(OC)c1OC,-6.41% (inactive)
22,O=C(CN1CCC(NC(=O)Nc2ccccc2)CC1)Nc1cccc([N+](=O)[O-])c1,5.63% (inactive)
